TcdB GH inh: blocks C. difficile toxin B glycohydrolase activity; P18177; TcdB glycohydrolase enzymatic assay, plate reader; inhibition, % at 9.99 µM; 350,000 compounds, 0.24% hits; AID 652162; in the data active = inhibition above about 10%
SARS 3CLpro inh: SARS-CoV 3CLpro protease inhibition; 290,000 compounds, 0.14% hits; recombinant SARS-CoV 3CLpro, quenched FRET peptide cleavage; inhibition, % at 6 µM; P0C6X7; in the data active = inhibition above about 12%
BH1578 lux ind: quorum light induction in luxS cqsA deficient V. cholerae | V. cholerae BH1578 lux reporter, luminescence, 6 h | activation, % at 18.7 µM | 350,000 compounds, 0.16% hits | AID 588436; in the data active = activation mostly above about 9.7%, no sharp cut-off
DUSP3 inh: blocks human VHR1 dual specificity phosphatase | P51452 | recombinant VHR phosphatase, pNPP absorbance | inhibition, % at 13.3 µM | 290,000 compounds, 0.52% hits | AID 1654; in the data active = inhibition above about 50%
CCHF vOTU inh: blocks the CCHF virus ovarian tumor domain protease | AID 651958 | inhibition, % at 11.5 µM | 370,000 compounds, 0.55% hits | CCHFV vOTU protease, Pep-AMC fluorescence; in the data active = inhibition above about 30%; also: 0% = vehicle wells with enzyme and 100% = no enzyme wells
PriA SSB inh: blocks PriA binding to SSB C-terminal tail | inhibition, % at 33 µM | AID 1272365 | AlphaScreen SSBct-PriA binding, biotinylated peptide | 430,000 compounds, 0.6% hits; in the data active = inhibition mostly above about 37%, no sharp cut-off; inactive = mostly below about 20%;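 also: plate controls were negative control peptide for no effect and reference peptide for full effect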
Starred values were filed as active, the others as inactive; ! = repeats disagree. In the library only some 1.3% were active in any assay of this set; here they are far more common.

Screening Cc1oc2ccc(OCc3ccccc3F)cc2c1C(=O)O returned SARS 3CLpro inh 3, BH1578 lux ind 0, DUSP3 inh 9, CCHF vOTU inh 5 and PriA SSB inh -10.
COc1ccc(Oc2nc(-c3cccnc3)nc3ccccc23)cc1 was read as TcdB GH inh 2, SARS 3CLpro inh 5, BH1578 lux ind inactive, DUSP3 inh 2, CCHF vOTU inh -8 and PriA SSB inh -12.
COC(=O)CN(c1ccc(F)cc1)S(=O)(=O)c1ccccc1 was read as SARS 3CLpro inh -1, BH1578 lux ind inactive, DUSP3 inh 2, CCHF vOTU inh 9 and PriA SSB inh 15.
For CCN(CCNC(=O)C1CCN(Cc2nc(-c3ccc(Cl)cc3)oc2C)CC1)c1ccccc1 the results were SARS 3CLpro inh -6, BH1578 lux ind -6, DUSP3 inh -8, CCHF vOTU inh -3 and PriA SSB inh 46*.
Cn1cnnc1SCc1ccc(O)c2ncccc12 was read as PriA SSB inh 125*.
CN1c2ccc(-c3ccccc3)cc2[C@@H]2[C@@H](CCN2C(=O)CN2CCOCC2)[C@@H]1CO was read as TcdB GH inh 12*.
For Fc1ccc(NC(=S)N/N=C/c2ccc(F)c(F)c2)c(F)c1 the results were TcdB GH inh 1, SARS 3CLpro inh 0, BH1578 lux ind inactive, DUSP3 inh 52* and CCHF vOTU inh 0.
Screening O=c1ccc(-c2ccco2)nn1CCNS(=O)(=O)c1ccccc1C(F)(F)F returned PriA SSB inh 8.
`CCOc1ccc(OCC(=O)N2CCN(c3nccn3-c3ccc(C)cc3)CC2)cc1` gave PriA SSB inh 60*.
Screening O=Nc1c(O)n(Cc2ccccc2)c2ccccc12 returned TcdB GH inh 1, SARS 3CLpro inh -6, BH1578 lux ind 81*, DUSP3 inh -6, CCHF vOTU inh 1 and PriA SSB inh 8.
`NC(=O)[C@@H]1CCCNc2c(I)cc([N+](=O)[O-])cc2C(=O)N[C@@H](CCCN=C(N)N)C(=O)N[C@@H](CCCN=C(N)N)C(=O)N1` gave SARS 3CLpro inh 0 and DUSP3 inh 0.
For O=C(COc1ccc(C2=NN(C(=O)c3cccs3)C(c3ccco3)C2)cc1)N1CCCCC1 (stereo unspecified) the results were PriA SSB inh -8.
Screening O=C(NC(c1ccccc1)c1ccccc1)C1CCN(c2cc(-n3ccnc3)ncn2)CC1 returned PriA SSB inh -5.
N#Cc1nc(COc2ccc(Cl)cc2)oc1N1CCCCC1 was read as PriA SSB inh 95*.
Cc1ccc(S(=O)(=O)N2C(=O)CCC2C(=O)N2CCN(C)CC2)cc1 (stereo unspecified) was read as SARS 3CLpro inh -4, BH1578 lux ind -4, DUSP3 inh 0, CCHF vOTU inh 7 and PriA SSB inh -5.
For COc1cc(C(=O)C(=O)c2cc(OC)c(O)c(OC)c2)cc(OC)c1O the results were TcdB GH inh 0, SARS 3CLpro inh -3, BH1578 lux ind 0, DUSP3 inh 53*, CCHF vOTU inh -15 and PriA SSB inh -2.
Screening CC1CCN(C(=O)CCn2cnc3c(cnn3-c3ccc(F)cc3)c2=O)CC1 returned PriA SSB inh -8.
`O=C(Oc1ccc(Cl)c2cccnc12)c1ccco1` gave SARS 3CLpro inh 2, BH1578 lux ind -1, DUSP3 inh 16, CCHF vOTU inh -7 and PriA SSB inh 52*.
`O=C(N/N=C/c1ccc(OC(=O)c2cccs2)cc1)c1ccccn1` gave TcdB GH inh 0, SARS 3CLpro inh -5, BH1578 lux ind inactive, DUSP3 inh 53* and CCHF vOTU inh 0.
For O=C(NCCC(O)c1cccs1)c1ccccn1 (stereo unspecified) the results were PriA SSB inh -2.
`COc1cc(OC)c2c(C)cc(=O)oc2c1C(CCN1CCOCC1)c1ccc(N(C)C)cc1` (stereo unspecified) gave TcdB GH inh -6, BH1578 lux ind -1, DUSP3 inh 18, CCHF vOTU inh -5 and PriA SSB inh 45*.
CCOC(=O)c1nn(-c2ccc(C)cc2)cc1O was read as SARS 3CLpro inh -1, BH1578 lux ind active, DUSP3 inh -4, CCHF vOTU inh 2 and PriA SSB inh -15.
COc1cccc(C=NNc2ccnc(=O)[nH]2)c1O was read as PriA SSB inh -3.
Screening Nc1ccc2nc(-c3ccccc3)c(-c3ccccc3)nc2c1 returned TcdB GH inh -1, SARS 3CLpro inh -1, BH1578 lux ind 0, DUSP3 inh 10, CCHF vOTU inh 18 and PriA SSB inh -3.
For CCCCC(=O)NC(=S)Nc1cc([N+](=O)[O-])ccc1OC the results were TcdB GH inh 2, SARS 3CLpro inh -4, BH1578 lux ind 0, DUSP3 inh 26, CCHF vOTU inh 2 and PriA SSB inh -10.
Screening CN(C)C(CNC(=O)C(=O)NC1CCCC1)c1cccs1 (stereo unspecified) returned PriA SSB inh -13.
`Cc1ccc(-c2nc3ccc(C)cn3c2Cc2ccccc2C(F)(F)F)cc1` gave TcdB GH inh 2 and CCHF vOTU inh 13.
For CC(=O)Nc1ccc(S(=O)(=O)NCc2ccc3[nH]c(C)cc3c2)cc1 the results were TcdB GH inh -2, SARS 3CLpro inh -1, BH1578 lux ind -1, DUSP3 inh -2, CCHF vOTU inh 1 and PriA SSB inh 38.
`CCOc1cccc(C2c3c(oc4cc(C)c(C)cc4c3=O)C(=O)N2CCCN(C)C)c1` (stereo unspecified) gave SARS 3CLpro inh 1 and DUSP3 inh 50*.
`CN(C)CCN(C(=O)c1ccc2ccccc2c1)c1nc2ccc(F)cc2s1` gave SARS 3CLpro inh -2, BH1578 lux ind -1, DUSP3 inh 30 and PriA SSB inh 44*!.
O=C(C1CCOCC1)N1CC[C@@H]2[C@H]1c1cc(-c3ccc(F)cc3)ccc1N[C@@H]2CO was read as TcdB GH inh -1.
O=C(CSc1cccc2cccnc12)N/N=C/c1ccc(O)cc1 was read as TcdB GH inh 20*, SARS 3CLpro inh -1, BH1578 lux ind 8, DUSP3 inh 23, CCHF vOTU inh -8 and PriA SSB inh inactive.
For Cn1ccnc1SCc1ccc(O)c2ncccc12 the results were PriA SSB inh 128*.
Screening COc1ccc(-c2cn3cc(Cl)ccc3n2)cc1OC returned TcdB GH inh 9, SARS 3CLpro inh 1, BH1578 lux ind inactive, DUSP3 inh 53*, CCHF vOTU inh -62 and PriA SSB inh -8.
`COc1cc(NC(=O)CN2C(=O)NC(c3ccccc3)(c3ccccc3)C2=O)cc(OC)c1` gave TcdB GH inh 2, SARS 3CLpro inh 1, BH1578 lux ind 0, DUSP3 inh 48, CCHF vOTU inh -3 and PriA SSB inh 45*.
For CS(=O)(=O)N1CC(=O)Nc2ccc(Br)cc2[C@@H]1c1ccccc1 the results were PriA SSB inh -8.
O=C(NC(=S)N1CCN(c2ccc(Cl)cc2[N+](=O)[O-])CC1)c1cccs1 was read as SARS 3CLpro inh 2, BH1578 lux ind 0, DUSP3 inh -4 and PriA SSB inh 39*.
`Cc1ccc2sc(N(CCN(C)C)C(=O)c3ccc4ccccc4c3)nc2c1C` gave TcdB GH inh 1, SARS 3CLpro inh 5, BH1578 lux ind inactive, DUSP3 inh 6, CCHF vOTU inh -1 and PriA SSB inh 45*!.
Screening CCOC(=O)c1sc(NC(=O)Cc2ccc(C)cc2C)nc1-c1ccccc1 returned PriA SSB inh -3.

High-throughput results (PubChem BioAssay)
